In PubChem BioAssay AID652039 (The Scripps Research Institute Molecular Screening Center, 2013):
“And” between values parts separate entries of the source, which are not always exact repeats. Identical values can stand only once. Among all 370,000 compounds or so, about 3,300 (0.89%) were called active.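 How the source made its calls: active means activation above the mean of all tested compounds plus 3 SD, computed per campaign excluding outliers beyond control limits (cut at about 13% in these data); inactive means the rest.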 The sample as a whole holds a higher share of actives than the screen did.

molecular target: Kallikrein-7 (Homo sapiens) (UniProt P49862); experiment: activation of human kallikrein-7 proenzyme – biochemical, fluorescence intensity, primary screen (AID 652039); settings: purified proKLK7, EDANS-DABCYL substrate fluorescence; at 7 µM; hits give high values; 100% is mature enzyme control, 0% vehicle
Sequence (P49862 whole entry, looked up): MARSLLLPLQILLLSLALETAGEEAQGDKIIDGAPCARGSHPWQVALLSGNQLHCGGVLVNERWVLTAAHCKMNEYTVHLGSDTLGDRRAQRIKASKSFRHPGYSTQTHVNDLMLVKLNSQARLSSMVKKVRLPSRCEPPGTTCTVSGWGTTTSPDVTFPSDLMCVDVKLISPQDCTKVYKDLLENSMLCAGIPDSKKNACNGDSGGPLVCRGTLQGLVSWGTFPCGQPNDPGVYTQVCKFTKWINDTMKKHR

activation, inactive:
CCOC(=O)N1CCN(C(=O)C[C@@H]2C(=O)N(CCc3ccc(Cl)cc3)C3=CCCC[C@]32C(=O)OCC)CC1 0.7%, COc1ccnc(C(=O)N2CCC(Oc3cccnc3)CC2)c1 0.48%, C=CCN(C(=O)[C@@H](CCCC)[C@@H](O)c1ccc(Cl)cc1)c1ccccc1 0.33%, O=C(CSc1nc2ccccc2n1Cc1ccccc1)NNC(=S)Nc1ccccc1 -0.17%, COc1cc(Cl)c(C)cc1NC(=O)COC(=O)c1cc(SC)ccc1Cl -0.31%, COc1ccc(S(=O)(=O)n2cnc3ccccc32)c(C)c1 -0.43%, CCc1cc(=O)oc2c(C)c(OCC(=O)NCCN3CCOCC3)ccc12 1.04%, CSc1ccc(C=Nn2c(-c3ccc(F)cc3)n[nH]c2=S)cc1 -0.19%, COc1cc(/C=C/C(=O)OCC(=O)N2CCOCC2)ccc1OCC#N 3.33%, COc1ccc(OCC(=O)N2CCN(C(=O)c3cccs3)CC2)cc1 0.07%, Cc1ccccc1NC(=O)Cn1c(=O)n(CC2CCCO2)c(=O)c2ccccc21 (centres undefined) 0.23%, Cc1ccc(-c2nnc(SCC(=O)Nc3ccc(Oc4ccccc4)cc3)n2Cc2ccco2)cc1 -0.21%, CCCCCC(=O)Nc1ccc(S(=O)(=O)Nc2ccc(Cl)nn2)cc1 -0.08%, CCc1c(C)c2ccc(OC3CCCCC3=O)cc2oc1=O (centres undefined) 1.85%, COC(=O)C1CN(Cc2ccc(F)cc2)CCS(=O)(=O)N1Cc1ccc(Cl)cc1 (centres undefined) -0.13%, COc1ccc(S(=O)(=O)N/N=C\c2ccc(OC)c(COc3ccc(C)cc3[N+](=O)[O-])c2)cc1 0.18%, CC(CCN1CCC(C(O)(c2ccccc2)c2ccccc2)CC1)Oc1ccc([N+](=O)[O-])cc1Cl (centres undefined) -0.54%, CC(C)(C)OC(=O)NCCc1ccccc1/C=C/S(=O)(=O)NCc1ccc(F)cc1 -0.22%, CN(CC(=O)Nc1ccc(Cl)cc1)CC(=O)Nc1cccc2ccccc12 0.06%, COc1ccc(CCNC(=O)C(=O)Nc2ccc3nc4n(c(=O)c3c2)CCCCC4)cc1OC 0.82%, CCOC(=O)[C@@]12CCC3=C1N(CCC3)C(=O)[C@H](CC(=O)N1CCN(C(=O)c3ccco3)CC1)C2 0.06%, COc1ccc(-n2c(SCC(=O)Nc3ccccc3-c3ccccc3)nnc2-c2cccnc2)cc1 -0.23%, Cc1ccc(-n2nc(-c3ccco3)cc2C(=O)NCc2cccnc2)cc1 0.09%, CN1[C@H](Cc2ccccc2)COc2cccc(N3CCSCC3)c2S1(=O)=O 0.48%, CCOc1ccc(N2C(=O)CC(N(CCc3ccc(OC)c(OC)c3)C(=S)Nc3ccccc3)C2=O)cc1 (centres undefined) 0.29% and 0.35%, CCN(CC(=O)Nc1c(F)cccc1F)C(=O)c1cnc(C)cn1 -0.38%, COc1ccc(-c2onc(C)c2-c2ccc3c(c2)OCCO3)c(O)c1 -0.06%, COc1cc(C(=O)NC(=S)NCc2ccco2)cc(OC)c1OC 0.52%, CC1CCN(C(=O)Cn2cc(C(=O)c3ccco3)c3ccccc32)CC1 0.78%, O=C(Oc1ccccc1)Oc1ccc2c(c1)oc(=O)c1ccccc12 -0.49%, CCCc1cc(=O)oc2c(C)c(OCC(=O)Nc3ccccn3)ccc12 -0.69%, CCC(NC(=O)C1C2C=CC3(CN(Cc4ccccc4)C(=O)C13)O2)c1ccccc1 (centres undefined) -0.29%, CCOC(=O)c1c(NC(=S)SC)sc(C(=O)N2CCc3ccccc3C2)c1C 0.73%, O=C(c1ccccc1)c1ccc(-c2ccccc2C(=O)NC2CCCCN(Cc3ccc(Cl)cc3)C2=O)cc1 (centres undefined) -0.04%, C#CCCN([C@H](C(=O)OC)C(C)C)S(=O)(=O)c1ccc(F)cc1Br -0.16%, Cc1nc2cccnc2nc1C -0.19%, Cc1cc(C(=O)OCC(=O)Nc2nccs2)c2ccccc2n1 -2.12%, CCN1CCN(C(=O)CN(C)S(=O)(=O)c2ccc(OC)cc2)CC1 -0.44%, COC(=O)C[C@@H]1CC[C@@H]2[C@@H](COc3ccc(NC(=O)Nc4ccc(F)c(F)c4)cc3C(=O)N2C)O1 0.06%, COc1ccc(C(=O)OCCN(C)C2CN(Cc3cn(Cc4cccc(C)c4)nn3)S(=O)(=O)C2)cc1OC (centres undefined) 0%, COCc1c(N)c(C)nc(Cl)c1C#N -1.78%, COc1ccc(-n2c(SCC(=O)Nc3ccc4c(c3)OCCO4)nnc2-c2ccc(Cl)cc2)cc1 -0.65%, COC(=O)C1CN(CCc2ccccc2)CCS(=O)(=O)N1Cc1ccc(F)cc1 (centres undefined) -0.24%, CS(=O)(=O)Nc1ccc(C(=O)N2CCCC2)cc1 0.41%, CN1C(=O)c2cc(NS(C)(=O)=O)ccc2OC[C@@H]2O[C@@H](CC(=O)NCc3ccc(-c4ccccc4)cc3)CC[C@H]21 -0.3%, CN(C)c1ccc(NC(=O)NC2CCCCN(Cc3ccc(Cl)cc3)C2=O)cc1 (centres undefined) 0.67%, CCCCNC(=O)CCn1c(=O)c2ccccc2n(Cc2cc(C)ccc2C)c1=O -0.3%, C[C@@H]1COc2cccc(N3CCCC3)c2S(=O)(=O)N1C 0.38%, Cc1cccc(C(=O)Nc2c(-c3ccc(F)cc3)nc3ncccn23)c1 8.91%, Cc1ccccc1CS(=O)(=O)Cc1ccc(C(=O)Nc2ccc(Cl)cc2)o1 3.6%, O=C(NC1CCCC1)C1CSCCS(=O)(=O)N1Cc1ccccc1 (centres undefined) 0.33%, Cc1cccc(NC(=O)c2ccc3c(=O)n(CC4CCCO4)c(=S)[nH]c3c2)c1 (centres undefined) -0.97%, O=C(CSc1nnc(-c2cccc(Cl)c2)n1Cc1ccco1)Nc1ccc(OCc2ccccc2)cc1 0.41%, Cc1cccc(OCCNC(=O)CSc2ccc(C(F)(F)F)cc2[N+](=O)[O-])c1 0.55%, CC(C)c1ccc(C2C(C#N)=C(N)Oc3c2oc(CO)cc3=O)cc1 (centres undefined) 0.31%, C#CCNC(=O)C[C@H]1C[C@@]2(C(=O)OC)C(=C[C@H](C(C)C)O[C@@H]2C2CC2)N(Cc2ccco2)C1=O 0.24%, COC(=O)[C@H](C(C)C)N(CCc1cn(Cc2ccccc2)nn1)S(=O)(=O)c1ccc(F)cc1Br 0.93%, CCOC(=O)C(=O)N(Cc1ccccc1)c1ccccc1C(=O)Nc1cc(OC)ccc1OC 0.42%, COc1cccc(NC(=O)CN(C)C(=O)c2ccccc2CCc2ccccc2)c1 0.07%, Cc1cc2nc(C(F)(F)F)cc(-c3cccs3)n2n1 -1.33%, CC(c1c[nH]c2ccccc12)c1c(-c2ccccc2)n(C)c2ccccc12 (centres undefined) -7.26%, O=C(OC12CCCN(C1)/C(=C/c1ccccc1)C2)c1ccco1 (centres undefined) 0.07%, Cc1nn2c(=O)cc(COC(=O)c3ccc(NC(=O)C(C)(C)C)cc3)nc2s1 -0.47%, COc1ccc(-c2ccnc(SCC(=O)N3CCOCC3)n2)cc1 0.01%, CN(C)C(=O)c1nc2ccc(Cl)cn2c1CN1CCN(c2ncccn2)CC1 -1.33%, COc1cc2c(cc1OC)C(Nc1ccc(S(N)(=O)=O)cc1)=NC(C)(C)C2 0.68%, COC[C@@H]1CCCN1c1ccc2c(c1)O[C@H](C)CCN(C1CC1)S2(=O)=O -0.36%, CCC(=O)Nc1ccc2nn(-c3ccc(F)cc3)nc2c1 7.33%, Cc1nc(SCC(=O)NC2CCCCC2C)c(C#N)c(C)c1C (centres undefined) -0.08%, Cc1cc(OCC(=O)NCC(O)c2ccccc2)c2c(C)c(C)c(=O)oc2c1 (centres undefined) 0.58%, O=S1(=O)c2ccc(N3CCN(Cc4ccccc4F)CC3)cc2Oc2ccccc2CN1Cc1cn(Cc2ccc(Cl)cc2)nn1 -0.98%

activation, active:
Cc1cccn2c(=O)c3cc(C(=O)NCCN4CCOCC4)c(=N)n(Cc4cccnc4)c3nc12 32.9%, CCc1ccc(-c2cc(C(=O)NCc3ccco3)c3ccccc3n2)s1 41.4%, Nc1ccc2nn(-c3ccc(Cl)cc3)nc2c1 64.3%, COc1ccc2oc(=O)c(C(=O)N3CCCC3)cc2c1 21.5%, CCCCCC(=O)Nc1ccc(-c2cn3cccnc3n2)cc1 52.5%, COCc1cc(=O)[nH]c2cc(NC(=O)C(F)(F)F)c(C)cc12 466%, COc1ccc(-c2cn3cccnc3n2)cc1 73.9%, CCC(c1nnnn1Cc1ccco1)N(CCc1ccccc1)Cc1cc2ccc(OC)cc2[nH]c1=O (centres undefined) 21.6%, Clc1ccc(-c2cccc3nccn23)cc1 25%, COc1ccc(-c2cc(C(=O)n3cnc4ccccc43)c3ccccc3n2)cc1 20.8%, CCN1CCN(C(=O)Cn2nc(C)n3c(cc4c(OC)cccc43)c2=O)CC1 21%, CNc1cncc(-c2cccc(C(=O)N3CCOCC3)c2)n1 49.4%, Cc1ccsc1-c1cc(C(=O)O)c2c(ccc3ccccc32)n1 12.6%, CN1c2ccccc2-c2nc3ccccc3n2C1c1ccco1 (centres undefined) 35.6%, CC1CC(C)CN(S(=O)(=O)c2cccc(C(=O)N3C(=O)c4cccc(N)c4C3=O)c2)C1 (centres undefined) 20.5%, N#Cc1nc(-c2cccc3ccccc23)oc1N 56.1%, COc1ccc(-c2cc3ccc(OCc4nn[nH]n4)cc3oc2=O)cc1 75.6%, CCN(CC)CCCNC(=O)c1cc2c(=O)[nH]c3ccc(C)cc3c2s1 23.3%
